Experimental data from the supplement of paper PMC10849652.
Of roughly 7,900 targets only a part is listed; those with a hit were picked by preference. About 0.6% of all pairs of compound and target were hits. Unmarked numbers belong to inactive results.

compound: CNC(=O)c1ccc(Nc2ncc(C(F)(F)F)c(NCc3nccnc3N(C)S(C)(=O)=O)n2)cc1 [defactinib]; experiment: log2 fold change, soluble protein after heating vs DMSO (PISA); higher = thermal stabilisation; K562 cells, 10 uM, 30 min; active = over 0.2 and 3.5 SD of the protein, either way, in both replicates (recomputed)
Method in brief: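 Soluble protein was defined as the supernatant after 21,000xg for 90 min. It came from K562 cells at 2×10^6 cells/mL given 10 μM compound for 30 min, heated in aliquots for 3 min across 48°C-58°C, pooled, and extracted in PBS with 0.5% NP-40 at 4°C, and was quantified by TMTpro 16plex LC-MS/MS with equalised channel sums. Thermal stability against control samples, from duplicates, is reported as log2 fold change.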

UniProt Q6UB28, sequence (Q6UB28 whole entry, looked up): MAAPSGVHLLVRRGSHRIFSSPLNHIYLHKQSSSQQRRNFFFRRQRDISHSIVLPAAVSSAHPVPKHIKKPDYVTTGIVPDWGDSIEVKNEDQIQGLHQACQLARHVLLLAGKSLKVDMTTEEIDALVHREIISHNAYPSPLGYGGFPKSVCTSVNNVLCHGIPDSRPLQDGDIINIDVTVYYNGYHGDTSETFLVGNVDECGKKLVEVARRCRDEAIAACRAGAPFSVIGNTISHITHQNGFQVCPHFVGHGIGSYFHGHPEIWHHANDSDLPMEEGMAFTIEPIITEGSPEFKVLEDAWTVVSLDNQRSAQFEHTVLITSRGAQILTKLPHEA
UniProt Q6UWB1, sequence (Q6UWB1 whole entry, looked up): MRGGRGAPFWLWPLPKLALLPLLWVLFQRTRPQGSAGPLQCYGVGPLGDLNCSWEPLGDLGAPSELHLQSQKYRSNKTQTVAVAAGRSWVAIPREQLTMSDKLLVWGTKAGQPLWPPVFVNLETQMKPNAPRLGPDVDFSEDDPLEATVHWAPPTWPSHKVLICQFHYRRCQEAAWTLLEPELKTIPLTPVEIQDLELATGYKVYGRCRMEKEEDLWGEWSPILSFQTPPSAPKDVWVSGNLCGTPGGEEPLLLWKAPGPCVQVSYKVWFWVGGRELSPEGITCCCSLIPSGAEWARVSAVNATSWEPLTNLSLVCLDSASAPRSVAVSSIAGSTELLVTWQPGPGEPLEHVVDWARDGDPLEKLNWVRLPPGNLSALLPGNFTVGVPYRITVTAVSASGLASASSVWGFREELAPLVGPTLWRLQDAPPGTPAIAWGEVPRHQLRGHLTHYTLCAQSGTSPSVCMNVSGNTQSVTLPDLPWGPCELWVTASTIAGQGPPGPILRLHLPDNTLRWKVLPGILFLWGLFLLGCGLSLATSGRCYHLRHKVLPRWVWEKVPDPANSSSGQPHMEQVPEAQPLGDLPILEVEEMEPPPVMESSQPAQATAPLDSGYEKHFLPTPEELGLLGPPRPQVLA
UniProt Q71RC2, sequence (Q71RC2 whole entry, looked up): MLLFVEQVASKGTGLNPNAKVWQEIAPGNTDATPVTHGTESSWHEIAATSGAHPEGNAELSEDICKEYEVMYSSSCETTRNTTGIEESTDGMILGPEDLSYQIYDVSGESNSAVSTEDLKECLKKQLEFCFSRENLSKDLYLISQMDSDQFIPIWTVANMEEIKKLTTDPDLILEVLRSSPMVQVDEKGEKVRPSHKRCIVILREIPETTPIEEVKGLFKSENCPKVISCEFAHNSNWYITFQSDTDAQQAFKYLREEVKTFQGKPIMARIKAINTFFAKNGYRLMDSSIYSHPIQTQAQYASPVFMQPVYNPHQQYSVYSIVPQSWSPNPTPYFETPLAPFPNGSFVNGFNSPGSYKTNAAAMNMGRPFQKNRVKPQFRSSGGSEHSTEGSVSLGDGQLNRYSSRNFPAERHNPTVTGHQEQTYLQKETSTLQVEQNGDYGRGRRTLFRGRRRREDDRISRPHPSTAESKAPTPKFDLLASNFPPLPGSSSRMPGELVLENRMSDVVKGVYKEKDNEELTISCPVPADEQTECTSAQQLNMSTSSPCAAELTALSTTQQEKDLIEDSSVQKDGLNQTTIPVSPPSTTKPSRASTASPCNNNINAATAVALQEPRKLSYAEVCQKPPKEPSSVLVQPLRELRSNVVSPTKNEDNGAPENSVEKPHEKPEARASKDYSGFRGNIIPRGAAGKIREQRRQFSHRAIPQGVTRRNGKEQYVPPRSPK
UniProt Q9C0E8, sequence (Q9C0E8 whole entry, looked up): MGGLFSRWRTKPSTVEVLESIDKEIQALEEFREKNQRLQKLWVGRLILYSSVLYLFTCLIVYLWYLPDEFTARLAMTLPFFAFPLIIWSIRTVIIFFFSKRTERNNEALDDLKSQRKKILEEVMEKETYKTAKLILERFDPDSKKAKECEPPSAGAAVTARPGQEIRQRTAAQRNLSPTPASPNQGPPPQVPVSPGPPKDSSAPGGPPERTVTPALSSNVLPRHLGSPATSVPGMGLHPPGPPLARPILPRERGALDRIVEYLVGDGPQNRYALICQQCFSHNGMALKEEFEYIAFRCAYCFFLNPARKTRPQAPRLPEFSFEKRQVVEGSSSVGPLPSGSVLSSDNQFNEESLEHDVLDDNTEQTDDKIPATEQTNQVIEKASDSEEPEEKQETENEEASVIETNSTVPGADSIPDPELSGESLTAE
UniProt Q03252, sequence (Q03252 whole entry, looked up): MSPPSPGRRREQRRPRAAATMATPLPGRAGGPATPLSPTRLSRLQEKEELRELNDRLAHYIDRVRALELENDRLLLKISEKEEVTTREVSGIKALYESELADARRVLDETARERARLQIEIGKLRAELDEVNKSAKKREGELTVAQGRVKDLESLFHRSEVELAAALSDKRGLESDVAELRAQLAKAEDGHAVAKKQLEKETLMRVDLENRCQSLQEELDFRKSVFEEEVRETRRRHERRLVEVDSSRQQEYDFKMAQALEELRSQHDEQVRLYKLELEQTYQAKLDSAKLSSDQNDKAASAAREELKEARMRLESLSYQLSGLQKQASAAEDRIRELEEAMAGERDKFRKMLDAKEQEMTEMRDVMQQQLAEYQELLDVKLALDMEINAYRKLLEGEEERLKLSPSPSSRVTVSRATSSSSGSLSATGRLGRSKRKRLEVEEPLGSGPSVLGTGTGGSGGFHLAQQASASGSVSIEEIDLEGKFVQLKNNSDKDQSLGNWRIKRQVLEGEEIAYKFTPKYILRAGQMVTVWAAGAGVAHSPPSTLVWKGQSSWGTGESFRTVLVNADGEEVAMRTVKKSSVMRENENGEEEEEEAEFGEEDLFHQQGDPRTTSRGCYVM
UniProt Q8IVT5, sequence (Q8IVT5 whole entry, looked up): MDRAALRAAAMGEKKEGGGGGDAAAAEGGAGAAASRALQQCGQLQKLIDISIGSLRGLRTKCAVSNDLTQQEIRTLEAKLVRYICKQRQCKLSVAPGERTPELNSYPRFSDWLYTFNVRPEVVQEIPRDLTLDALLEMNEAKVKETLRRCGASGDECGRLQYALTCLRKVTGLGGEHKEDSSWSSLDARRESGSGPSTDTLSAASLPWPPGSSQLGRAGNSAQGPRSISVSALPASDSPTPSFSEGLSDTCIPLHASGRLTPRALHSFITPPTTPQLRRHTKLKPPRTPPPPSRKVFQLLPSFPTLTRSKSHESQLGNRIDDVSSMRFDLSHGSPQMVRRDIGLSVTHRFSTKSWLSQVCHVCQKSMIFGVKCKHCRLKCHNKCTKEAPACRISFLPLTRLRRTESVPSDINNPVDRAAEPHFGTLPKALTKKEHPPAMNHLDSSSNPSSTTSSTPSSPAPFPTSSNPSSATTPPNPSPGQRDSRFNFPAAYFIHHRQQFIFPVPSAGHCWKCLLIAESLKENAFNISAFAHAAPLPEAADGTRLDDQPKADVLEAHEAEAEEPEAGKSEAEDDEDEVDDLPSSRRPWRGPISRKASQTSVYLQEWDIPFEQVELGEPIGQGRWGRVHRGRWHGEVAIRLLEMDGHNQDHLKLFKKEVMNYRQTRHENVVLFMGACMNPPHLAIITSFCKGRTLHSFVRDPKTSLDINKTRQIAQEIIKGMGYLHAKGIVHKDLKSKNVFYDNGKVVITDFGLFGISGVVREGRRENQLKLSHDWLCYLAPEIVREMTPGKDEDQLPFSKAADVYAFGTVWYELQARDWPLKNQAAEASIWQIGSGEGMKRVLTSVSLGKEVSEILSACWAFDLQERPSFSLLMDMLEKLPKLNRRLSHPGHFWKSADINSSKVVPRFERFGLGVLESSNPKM
UniProt Q9NVC6, sequence (Q9NVC6 whole entry, looked up): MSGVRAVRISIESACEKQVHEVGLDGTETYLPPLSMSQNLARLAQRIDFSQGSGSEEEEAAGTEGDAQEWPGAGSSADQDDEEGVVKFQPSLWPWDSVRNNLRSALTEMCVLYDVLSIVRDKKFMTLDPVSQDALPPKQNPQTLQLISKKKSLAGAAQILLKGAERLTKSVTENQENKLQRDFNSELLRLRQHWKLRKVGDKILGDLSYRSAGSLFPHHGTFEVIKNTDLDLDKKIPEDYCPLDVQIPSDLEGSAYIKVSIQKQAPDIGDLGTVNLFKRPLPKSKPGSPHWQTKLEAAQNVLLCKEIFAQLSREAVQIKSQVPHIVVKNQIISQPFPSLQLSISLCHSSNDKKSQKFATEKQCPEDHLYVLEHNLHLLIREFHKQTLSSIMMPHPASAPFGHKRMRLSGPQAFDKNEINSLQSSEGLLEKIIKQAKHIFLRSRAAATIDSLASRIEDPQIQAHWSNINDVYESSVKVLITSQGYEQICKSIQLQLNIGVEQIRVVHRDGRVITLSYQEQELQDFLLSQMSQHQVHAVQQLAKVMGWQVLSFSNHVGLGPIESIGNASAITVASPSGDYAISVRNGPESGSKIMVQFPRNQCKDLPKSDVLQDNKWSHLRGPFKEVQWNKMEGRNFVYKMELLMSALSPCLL
UniProt P13473, sequence (P13473 whole entry, looked up): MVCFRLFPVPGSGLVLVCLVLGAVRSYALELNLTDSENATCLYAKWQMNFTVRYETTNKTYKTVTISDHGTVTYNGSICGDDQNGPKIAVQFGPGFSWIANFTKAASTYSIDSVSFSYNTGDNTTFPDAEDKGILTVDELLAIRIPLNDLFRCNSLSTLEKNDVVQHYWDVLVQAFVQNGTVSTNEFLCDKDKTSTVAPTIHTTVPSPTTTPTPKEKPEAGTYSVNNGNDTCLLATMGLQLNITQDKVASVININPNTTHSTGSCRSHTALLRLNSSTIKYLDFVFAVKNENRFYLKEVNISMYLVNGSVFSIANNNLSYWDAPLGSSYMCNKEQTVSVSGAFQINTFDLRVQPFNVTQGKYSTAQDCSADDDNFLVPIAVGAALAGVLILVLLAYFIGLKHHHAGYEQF
UniProt Q8WWC4, sequence (Q8WWC4 whole entry, looked up): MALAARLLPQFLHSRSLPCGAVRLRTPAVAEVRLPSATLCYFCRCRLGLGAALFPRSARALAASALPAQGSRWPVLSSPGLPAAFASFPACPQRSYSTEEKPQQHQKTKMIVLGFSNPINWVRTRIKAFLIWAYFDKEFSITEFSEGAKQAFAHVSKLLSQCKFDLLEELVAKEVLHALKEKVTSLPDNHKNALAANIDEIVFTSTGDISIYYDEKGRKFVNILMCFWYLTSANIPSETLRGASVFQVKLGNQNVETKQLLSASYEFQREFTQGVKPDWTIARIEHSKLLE

Row | Target | log2 fold change
1 | LTV1 (UniProt Q96GA3) | 0.145
2 | LMNB1 (UniProt P20700) | -0.166
3 | LNPK (UniProt Q9C0E8) | 0.009
4 | LDAH isoform 2 (UniProt Q9H6V9) | -0.09
5 | IL27RA (UniProt Q6UWB1) | -0.097
6 | KIF2C (UniProt Q99661) | -0.051
7 | LAMP2 (UniProt P13473) | -0.047
8 | LMNB2 (UniProt Q03252) | -0.201
9 | MAP1LC3B2 (UniProt A6NCE7) | -0.015
10 | METAP1D (UniProt Q6UB28) | 0.013
11 | LIMD1 (UniProt Q9UGP4) | -0.03
12 | MED17 (UniProt Q9NVC6) | -0.021
13 | KIF3A (UniProt Q9Y496) | 0.013
14 | IKZF1 (UniProt Q13422) | -0.1
15 | KSR1 (UniProt Q8IVT5) | -0.073
16 | MAIP1 (UniProt Q8WWC4) | -0.054
17 | LPGAT1 (UniProt Q92604) | -0.184
18 | LTO1 (UniProt Q8WV07) | 0.051
19 | LARP4 isoform 4 (UniProt Q71RC2) | -0.036
20 | IMMP1L (UniProt Q96LU5) | 0.011
21 | LRBA (UniProt P50851) | -0.015
22 | LMBRD2 (UniProt Q68DH5) | -0.01
23 | MAP2K2 (UniProt P36507) | -0.056
